Screens: PubChem, National Center for Advancing Translational Sciences (NCATS)
PTHR1 ag = qHTS for PTHR1 Agonists: Primary Screen | Potency, µM (titrated, usually from 115 µM), inactives show at the highest dose activation, usual class: activators | hit rate 0.075% among 410,000 | HEK293 GP2 PTHR1 cells, GloSensor cAMP luminescence, 1 h | Parathyroid hormone/parathyroid hormone-related peptide receptor (Homo sapiens), Q03431; further: potency means the concentration at half of the fitted maximal effect; nearly all actives have a fitted effect of over 55% in size
Target sequence (Q03431 whole entry, looked up): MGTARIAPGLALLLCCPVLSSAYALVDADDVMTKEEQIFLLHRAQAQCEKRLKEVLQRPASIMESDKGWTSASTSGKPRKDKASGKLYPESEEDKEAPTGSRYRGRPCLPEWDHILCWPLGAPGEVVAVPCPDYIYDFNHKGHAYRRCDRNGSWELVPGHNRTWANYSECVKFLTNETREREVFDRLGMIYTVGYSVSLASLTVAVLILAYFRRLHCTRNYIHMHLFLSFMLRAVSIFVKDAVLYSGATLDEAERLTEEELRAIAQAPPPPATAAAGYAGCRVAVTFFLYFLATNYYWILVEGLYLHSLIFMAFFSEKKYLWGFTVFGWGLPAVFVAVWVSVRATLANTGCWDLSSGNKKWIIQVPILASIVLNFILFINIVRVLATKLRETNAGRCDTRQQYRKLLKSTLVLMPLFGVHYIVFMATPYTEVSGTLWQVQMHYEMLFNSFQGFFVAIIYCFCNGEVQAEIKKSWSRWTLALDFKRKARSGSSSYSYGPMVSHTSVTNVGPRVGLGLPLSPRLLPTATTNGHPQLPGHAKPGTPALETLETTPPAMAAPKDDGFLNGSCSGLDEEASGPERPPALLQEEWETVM
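HEK-293-derived GP2 cells expressing PTHR1 and a GloSensor cAMP reporter, 3,000/well, plated overnight, given luciferin plus IBMX (each 0.5 mM as added) for 1 h at 37 °C, then compound for 1 h at 37 °C. Luminescence was read after 15 min at room temperature.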
gsp antag = qHTS for Antagonists of gsp, the Etiologic Mutation Responsible for Fibrous Dysplasia/McCune-Albright Syndrome: qHTS. AID 624288, 2012. gsp-mutant cells, cAMP HTRF, 30 min. Potency, µM (highest dose often 76.9 µM), for inactives: at the highest dose activity change, negative = inhibition, hits mostly inhibitors. hit rate 0.4% among 340,000; calls by dose curve; cell line not stated here;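 further: intracellular cAMP measured with PDE inhibitor Ro 20-1724 present during compound exposure; potency means the concentration at half of the fitted maximal effect; on the % scale 0 is the no-effect control and ±100 the full control effect; nearly all actives have a fitted effect of over 65% in size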
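HTRF cAMP measurement after 30 min RT detection following 30 min, 37C compound treatment alongside […] (added as 300 uM solution) in G418-selected cells seeded at 2000/well and grown 16–24 h.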
gsp ag = qHTS for Agonist of gsp, the Etiologic Mutation Responsible for Fibrous Dysplasia/McCune-Albright Syndrome: qHTS | Potency, µM (top dose mostly 76.9 µM), for inactives: top-dose activation (cAMP increase), most hits filed as activators | gsp mutant cells, cAMP HTRF, 30 min | hit rate 0.13% among 340,000; active means well fitted activation curve with a large enough effect; inconclusive means small, poorly fitted or top-dose-only effect, or another doubt; inactive means no such curve, though single readings can be large or run the other way; cell line not stated here;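 further: phosphodiesterase inhibitor Ro 20-1724 added with compounds to block cAMP breakdown; potency means the concentration at half of the fitted maximal effect; nearly all actives have a fitted effect of over 60% in size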
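Cells in DMEM/10% FBS with G418 were pretreated with compounds in DMSO plus […] (300 uM stock) for 30 min at 37C. cAMP was measured by HTRF (cAMP-d2 plus anti-cAMP antibody-K) after 30 min at room temperature.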
RXFP1 antag = qHTS Assay for Antagonists of the Relaxin Receptor RXFP1. HEK293-RXFP1, relaxin-stimulated cAMP HTRF, 30 min; stronger effect = lower value. AID 1259400, 2018. hit rate 0.59% among 350,000. Relaxin receptor 1 (Homo sapiens), Q9HBX9. activity change, negative = inhibition, % at 57.5 µM;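 active means activity change of -60% or lower, but not beyond a set lower limit; inconclusive means change between -60% and -40%, or beyond the set limit; inactive means change above -40%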; further: on the % scale 0 is the no-effect control and ±100 the full control effect
RXFP1 ag = qHTS Assay for Agonists of the Relaxin Receptor RXFP1; Potency, µM (doses to about 57.5 µM), for the others: at the highest dose activation, actives largely listed as activators; HEK293T-RXFP1 cAMP TR-FRET, 30 min; response scale: percent of porcine relaxin response, buffer zero; hit rate 0.3% among 370,000; Relaxin receptor 1 (Homo sapiens), Q9HBX9; further: potency means the concentration at half of the fitted maximal effect; on the % scale 0 is the no-effect control and ±100 the full control effect; nearly all actives have a fitted effect of over 60% in size
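HEK293 cells stably expressing RXFP1, treated 30 min at 37C with compounds plus PDE4 inhibitor Ro 20174; cAMP measured by HTRF TR-FRET. Normalized to buffer and 29 nM porcine relaxin; EC50 by Hill fit.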
Starred values were filed as active, the others as inactive; [ ] = remark or other dose. Most compounds without a hit are left out; they make up all but 1% or so of the library. Unless noted, the call rests on the fitted dose curve; in most records, active means well fitted curve in the direction sought with a large enough effect; inconclusive means small, poorly fitted or top-dose-only effect, or another doubt; inactive means no such curve, though single readings can be large; an effect the other way counts as inactive or inconclusive.

For Cc1sc2ncnc(N3CCC(C(=O)NNC(=O)c4ccccc4Cl)CC3)c2c1C the results were PTHR1 ag -20%, gsp antag -9%, gsp ag 1%, RXFP1 antag -24 and RXFP1 ag 6%.
Screening O=C(O)c1ccc(COc2ccccc2C=C2C(=O)c3ccccc3C2=O)cc1 returned PTHR1 ag -16%, gsp antag -21%, gsp ag 1%[15.4 µM], RXFP1 antag -60* and RXFP1 ag -1%.
CCCCNC(=O)/C(C#N)=C/c1ccc(F)cc1F was read as PTHR1 ag -49%, gsp antag 11µM*, gsp ag -1%[15.4 µM], RXFP1 antag -15 and RXFP1 ag -1%.
`CCOC(=O)C1CCN(C(c2ccc(OCC)cc2)c2c(O)cc(C)n(CCOC)c2=O)CC1` (centres undefined) gave PTHR1 ag 0%, RXFP1 antag 8 and RXFP1 ag 0%.
For CCCCC(CC)Cn1c(Oc2ccccc2)nc2c1c(=O)n(C)c(=O)n2C (centres undefined) the results were PTHR1 ag inactive and RXFP1 ag -2%.
For CCOC(=O)c1c(-c2ccc(OC)c(OC)c2)csc1NC(=O)C1CCCO1 (centres undefined) the results were PTHR1 ag -29%, gsp antag 25µM*, gsp ag -4%[15.4 µM], RXFP1 antag -16 and RXFP1 ag 1%.
`COCCNCCCOc1ccc(C)cc1Br` gave PTHR1 ag inactive, gsp antag 35µM*, gsp ag -75%, RXFP1 antag -9 and RXFP1 ag -2%.
Screening Cc1ccc(C)c(N2CCN(C(=O)C3CCN(S(=O)(=O)c4cccc5nsnc45)CC3)CC2)c1 returned PTHR1 ag inactive, gsp antag 22µM*, gsp ag 22%, RXFP1 antag 7 and RXFP1 ag 0%.
Cc1cc(Cl)ccc1OC(C)C(=O)Nc1ccc(S(=O)(=O)N2CCOCC2)cc1 (centres undefined) was read as PTHR1 ag -17%, gsp antag -5%, gsp ag 18% and RXFP1 antag 1.
COc1cccc(-c2cc3c(=O)n(-c4ccccc4)c(=S)[nH]c3s2)c1 was read as PTHR1 ag inactive, gsp antag 19%, gsp ag 11µM*, RXFP1 antag -3 and RXFP1 ag inconclusive.
Screening O=C(O)CCC(=O)N1N=C(c2ccc(Br)cc2)CC1c1ccc(Br)cc1 (centres undefined) returned PTHR1 ag -11%, gsp antag inconclusive, gsp ag 8%, RXFP1 antag -4 and RXFP1 ag 3%.
For N#Cc1cc(NC(=O)C(=O)O)c(Cl)c(NC(=O)C(=O)O)c1 the results were RXFP1 antag 9.
COc1ccccc1NC(=O)Cn1cnc2sc(C(=O)Nc3ccc(OC)c(OC)c3)c(C)c2c1=O was read as PTHR1 ag -20%, gsp antag 6%, gsp ag 5%, RXFP1 antag -71* and RXFP1 ag 3%.
Screening Fc1ccc2c(c1)Sc1ccc(Cl)cc1CC2N1CCN(CCC2OCCO2)CC1 (centres undefined) returned PTHR1 ag -2%, gsp antag 9%, gsp ag inconclusive and RXFP1 antag -62*.
Cc1ccc(/C=C2\SC(=S)N(CCC(=O)NNS(=O)(=O)c3ccccc3)C2=O)cc1 was read as PTHR1 ag inactive, gsp antag 50µM*, gsp ag -14%[15.4 µM], RXFP1 antag -6 and RXFP1 ag -139%.
Screening O=C(CCCCn1c(=S)[nH]c2ccsc2c1=O)NCc1ccco1 returned PTHR1 ag inactive, gsp antag -2%, gsp ag 19%, RXFP1 antag -81* and RXFP1 ag 1%.
COc1ccc2nc(NC(=O)c3nc(S(=O)(=O)Cc4ccccc4)ncc3Cl)sc2c1 was read as PTHR1 ag -42%, RXFP1 antag inconclusive and RXFP1 ag 0%.
